Records with an inconclusive call do not appear. Active and inactive are the calls of the source. The calls were made as follows: active = hit-call score of the fitted dose curve at least 0.9, where 1 is the maximum; inconclusive = response in the unintended direction; inactive = score below 0.9.

Chain of sheep Cyclooxygenase-1 (Cox1), PTGS1 (gene 443551) (P05979 whole entry, looked up): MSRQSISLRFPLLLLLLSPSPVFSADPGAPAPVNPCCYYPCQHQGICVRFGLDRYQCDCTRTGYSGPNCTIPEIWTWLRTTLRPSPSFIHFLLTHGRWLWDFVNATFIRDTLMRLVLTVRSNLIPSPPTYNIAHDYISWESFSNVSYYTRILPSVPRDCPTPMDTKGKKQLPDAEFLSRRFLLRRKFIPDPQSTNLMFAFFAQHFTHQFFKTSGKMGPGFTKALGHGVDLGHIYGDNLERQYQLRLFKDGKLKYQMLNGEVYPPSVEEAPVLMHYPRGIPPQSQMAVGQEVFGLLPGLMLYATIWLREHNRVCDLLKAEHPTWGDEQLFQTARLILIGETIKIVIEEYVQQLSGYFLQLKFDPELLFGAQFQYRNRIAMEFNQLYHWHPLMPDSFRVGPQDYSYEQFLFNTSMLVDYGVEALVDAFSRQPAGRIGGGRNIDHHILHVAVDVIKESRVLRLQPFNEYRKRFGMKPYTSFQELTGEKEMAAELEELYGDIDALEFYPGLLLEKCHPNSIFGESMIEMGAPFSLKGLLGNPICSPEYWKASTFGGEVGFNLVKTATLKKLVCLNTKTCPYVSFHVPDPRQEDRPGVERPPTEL

The first experiment has as its target sheep Cyclooxygenase-1 (Cox1), PTGS1 (gene 443551) (UniProt P05979). Put plainly: NVS_ENZ_oCOX1: NovaScreen (NVS) Enzymatic Assay for sheep Cyclooxygenase-1 (Cox1) (AID 2283239).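 Also: actives reduce cyclooxygenase activity so potencies are for inhibitors.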 In short, it runs like this:
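Tested in duplicate at 25 uM, then in concentration series if active, against seminal vesicle extract from sheep. Enzyme activity was measured colorimetrically at 0.66 hour and normalised to DMSO.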
As a reminder, the AC50 is the midpoint of the concentration-response curve, whichever way the signal moves. As for `CCCCCC(CO)CCC` (stereo unspecified), the AC50 is 0.00229 µM (active).

As for `O=C1OC2(c3cc(Br)c(O)c(Br)c3Oc3c2cc(Br)c(O)c3Br)c2c(Cl)c(Cl)c(Cl)c(Cl)c21`, the AC50 is 8.68 µM (active).

For `CCCCCCCCC`, the compound was classed as inactive.

On to `CC1CCC(C(C)CS)CC1S` (stereo unspecified), for which the AC50 was 25 µM (active). Consider `CC(C)[C@@H]1CC[C@@H](C)CC1=O`, for which the call was inactive. In the case of `COC(=O)c1ccc(C)cc1`, the result was inactive. For `CC(C)=CCO`, the compound was classed as inactive. Same read-out and setting: the same measure for `CC(C)(CO)[N+](=O)[O-]`: “inactive”.

Regarding `CC(=O)OCc1ccc2c(c1)OCO2`, the compound was classed as inactive.

As for `CCn1c2ccccc2c2cc(N)ccc21`, the AC50 is 3.25 µM (active). Take `O=c1[nH]nnc2ccccc12`: the AC50 is 0.401 µM (active).

`O=C(O)CN(CCN(CC(=O)O)CC(=O)O)CCN(CC(=O)O)CC(=O)O`: the call was inactive.

In a further experiment the target is guinea pig Leukotriene D4 Receptor (LTD4), CYSLTR1 (gene 100135514) (UniProt Q2NNR5). In words: NVS_GPCR_gLTD4: NovaScreen (NVS) G Protein-Coupled Receptor Assay for guinea pig Leukotriene D4 Receptor (LTD4) (AID 2283248). In short, it runs like this: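 Guinea pig lung membrane preparation; bound radioligand measured by filter scintillation after 1 h, loss of signal versus DMSO marking displacement. Compounds tested at 25 uM in duplicate, hits retested to max 50 uM.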
Chain of guinea pig Leukotriene D4 Receptor (LTD4), CYSLTR1 (gene 100135514) (Q2NNR5 whole entry, looked up): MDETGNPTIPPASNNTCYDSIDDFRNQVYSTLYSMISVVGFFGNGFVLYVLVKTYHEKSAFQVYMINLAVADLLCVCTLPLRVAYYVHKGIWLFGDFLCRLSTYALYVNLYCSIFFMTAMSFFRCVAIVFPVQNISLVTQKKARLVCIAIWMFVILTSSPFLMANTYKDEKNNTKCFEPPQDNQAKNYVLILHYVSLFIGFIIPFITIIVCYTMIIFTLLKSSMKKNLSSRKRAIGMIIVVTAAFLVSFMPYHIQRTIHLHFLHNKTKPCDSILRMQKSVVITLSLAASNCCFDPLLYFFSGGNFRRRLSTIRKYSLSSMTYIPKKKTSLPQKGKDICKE
On to `Clc1ccc(Cl)c(Cl)c1Cl`, for which the result was inactive. In the case of `CC(=O)/C=C/C1=C(C)CCCC1(C)C`, the outcome was inactive. For the compound `Cc1ccc(O)c(C(C)(C)C)c1`, the compound was called inactive. Regarding `CCCOCC(C)O` (stereo unspecified), the AC50 is 7.91 µM (active).

The values above are taken from PubChem BioAssay (EPA / NIEHS).
